Screening results deposited in PubChem BioAssay by Broad Institute.
The full list was thinned out, with hits kept by preference.
IDE exosite FP – exo-site inhibitors of human insulin-degrading enzyme; P14735; purified IDE, FL-6b probe fluorescence polarization; hits give low values; z-score at 20 µM; 17,000 compounds, 6.3% hits; AID 1259349;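 active = z-score of -3 or lower, meaning strong loss of probe binding signal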;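 also: His-tagged human IDE residues 42-1019 made in E. coli with 30 nM FL-6b probe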
Target sequence (P14735 42-1019 limits assumed): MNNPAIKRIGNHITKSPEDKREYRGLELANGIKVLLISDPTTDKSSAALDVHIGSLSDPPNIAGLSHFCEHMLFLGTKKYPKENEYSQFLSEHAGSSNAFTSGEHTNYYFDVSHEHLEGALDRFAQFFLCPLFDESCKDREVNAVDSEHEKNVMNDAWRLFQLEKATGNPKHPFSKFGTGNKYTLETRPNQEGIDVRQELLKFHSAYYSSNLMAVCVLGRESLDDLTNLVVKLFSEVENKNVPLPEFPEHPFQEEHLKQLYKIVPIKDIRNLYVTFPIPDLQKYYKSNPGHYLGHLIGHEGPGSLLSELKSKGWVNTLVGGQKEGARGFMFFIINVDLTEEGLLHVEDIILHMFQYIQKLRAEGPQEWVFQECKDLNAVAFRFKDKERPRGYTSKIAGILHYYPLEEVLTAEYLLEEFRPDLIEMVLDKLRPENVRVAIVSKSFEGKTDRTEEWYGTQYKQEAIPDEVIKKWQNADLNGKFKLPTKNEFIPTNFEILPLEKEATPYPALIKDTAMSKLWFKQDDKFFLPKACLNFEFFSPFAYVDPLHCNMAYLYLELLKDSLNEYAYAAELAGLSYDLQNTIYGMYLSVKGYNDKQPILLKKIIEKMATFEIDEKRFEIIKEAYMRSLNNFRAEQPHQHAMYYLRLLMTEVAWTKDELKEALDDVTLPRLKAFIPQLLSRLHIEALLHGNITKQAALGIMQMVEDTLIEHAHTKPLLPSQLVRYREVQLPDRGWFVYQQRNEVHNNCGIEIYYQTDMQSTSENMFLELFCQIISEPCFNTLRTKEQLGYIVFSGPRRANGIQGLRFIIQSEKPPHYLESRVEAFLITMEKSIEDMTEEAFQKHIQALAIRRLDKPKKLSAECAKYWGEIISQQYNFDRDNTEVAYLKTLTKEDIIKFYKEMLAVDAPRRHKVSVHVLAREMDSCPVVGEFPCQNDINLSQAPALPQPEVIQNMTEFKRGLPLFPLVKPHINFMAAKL
Hits are given with their value; i = inactive.

SMILES	IDE exosite FP
Cc1cccc(-c2ccc([C@@H]3[C@H]4CN(CCC(F)(F)F)CCCCN4[C@H]3CO)cc2)c1	i
CNC(=O)C[C@H]1CC[C@H]2[C@@H](COc3ccc(NC(=O)Nc4ccc(C#N)cc4)cc3C(=O)N2C)O1	i
COc1ccc(-c2ccc([C@@H]3[C@@H](CO)N4C(=O)CN(C(=O)NC(C)C)C[C@H]34)cc2)cc1	i
OC[C@@H]1[C@@H](c2ccc(/C=C/c3ccccc3)cc2)[C@@H]2CN(Cc3ccncc3)CCCCN12	-4.98
COc1ccccc1CNC(=O)C[C@@H]1C[C@@H]2c3cc(NC(=O)C4CCC4)ccc3O[C@@H]2[C@H](CO)O1	i
COc1ccc(-c2ccc([C@H]3[C@H]4CN(C(=O)NC(C)C)CCCCN4[C@H]3CO)cc2)cc1	-11
COc1ccc(C#Cc2ccc([C@@H]3[C@@H](CO)N4CCCCN(Cc5ccncc5)C[C@H]34)cc2)cc1	i
O=C(C[C@@H]1CC[C@@H]2NC[C@@H](O)COC[C@H]2O1)N1CCc2ccccc2C1	i
CN(C)CC(=O)Nc1ccc2c(c1)C(=O)N(C)[C@H]1CC[C@H](CC(=O)Nc3cccc(Cl)c3)O[C@@H]1CO2	i
CN(C[C@H]1N[C@H](CO)[C@@H]1c1ccc(-c2cccnc2)cc1)C(=O)NC1CCCC1	i
C/C=C/c1ccc([C@H]2[C@H]3CN(C(=O)Nc4ccc(OC)cc4)CC(=O)N3[C@H]2CO)cc1	-5.09
C[C@H](CO)N1C[C@H](C)[C@H](CN(C)C(=O)Nc2cccc3ccccc23)OCc2cn(nn2)CCCC1=O	i
COc1ccccc1C#Cc1ccc([C@@H]2[C@@H](C#N)N(C(=O)C3CC3)[C@H]2CO)cc1	-4.25
COCC(=O)N1CCC2(CC1)CN(C(=O)c1ccccn1)[C@H](CO)c1c2c2ccc(OC)cc2n1C	i
Cc1ccccc1-c1ccc([C@H]2[C@H](CO)N3CCCCN(CC4CC4)C[C@@H]23)cc1	i
COc1ccc(-c2ccc([C@H]3[C@H](CO)N4C(=O)CN(C(=O)C5CCOCC5)C[C@@H]34)cc2)cc1	i
Cc1cccc(-c2ccc(C3[C@@H]4CN(C(=O)c5ccncc5)C[C@H]3N4)cc2)c1 (some centres not stated)	i
NCC[C@H]1CC[C@H](NC(=O)NC2CCCCC2)[C@H](CO)O1	i
COCC(=O)N1CC(=O)N2[C@H](CO)[C@H](c3ccc(C#CC4CC4)cc3)[C@H]2C1	i
CN1C(=O)c2cc(NC(=O)Nc3ccc(Cl)cc3)ccc2OC[C@@H]2O[C@H](CC(=O)NCCN3CCCCC3)CC[C@@H]21	i
CN(C)C(=O)c1ccc(-c2ccc([C@@H]3[C@H]4CN(C(=O)C5CCC5)CC(=O)N4[C@H]3CO)cc2)cc1	i
COc1cccc(NC(=O)Nc2ccc3c(c2)C(=O)N(C)C[C@@H](OC)[C@H](C)CN[C@H](C)CO3)c1	i
Cc1ccc(-c2ccccc2[C@@H]2[C@H](C#N)N(c3ncc(-c4ccccc4)s3)[C@H]2CO)cc1	i
O=C(Nc1ccccc1F)N1CCCCN2[C@H](CO)[C@H](c3ccc(C#Cc4cccnc4)cc3)[C@@H]2C1	-6.83
CCC(=O)N1CCCCN2[C@@H](CO)[C@@H](c3ccc(-c4cccc(C#N)c4)cc3)[C@@H]2C1	i
SMILES	IDE exosite FP
CCC(=O)N(C[C@@H]1N[C@H](CO)[C@@H]1c1ccc(C#C[C@@H](C)O)cc1)C1CCCCC1	i
CCCC#Cc1ccc([C@@H]2[C@@H](CO)N3CCCCN(S(C)(=O)=O)C[C@@H]23)cc1	i
N#Cc1ccc(-c2ccc(C3[C@@H]4CN(C(=O)c5ccncc5)C[C@H]3N4)cc2)cc1 (some centres not stated)	i
C[C@@H](O)C#Cc1ccc([C@H]2[C@H]3CN(C(=O)c4ccc(F)cc4)CCCCN3[C@H]2CO)cc1	i
N#C[C@H]1[C@@H](c2ccc(-c3ccccc3F)cc2)[C@@H](CO)N1C(=O)C1CCC1	i
COc1cccc(-c2ccc([C@H]3[C@H](CO)N4C(=O)CN(C(=O)c5cccnc5)C[C@@H]34)cc2)c1	i
CN(C)CC(=O)N1CC(=O)N2[C@H](CO)[C@@H](c3ccc(-c4ccc(C(=O)N(C)C)cc4)cc3)[C@H]2C1	i
COc1ccccc1-c1ccccc1[C@H]1[C@@H](C#N)N(C(=O)C2CC2)[C@@H]1CO	i
CCC(=O)N1CC(=O)N2[C@@H](CO)[C@H](c3ccc(-c4cccnc4)cc3)[C@@H]2C1	i
COc1cccc(NC(=O)N2CC(=O)N3[C@H](CO)[C@@H](c4ccc(Br)cc4)[C@@H]3C2)c1	i
COc1ccccc1-c1ccc([C@@H]2[C@H](C#N)N[C@@H]2CO)cc1	-9.3
COc1ccccc1-c1ccc([C@H]2[C@@H](C#N)N[C@@H]2CO)cc1	i
CC(C)(O)C#Cc1ccc([C@@H]2[C@@H](CO)N3CCCCN(C(=O)c4cccc(F)c4)C[C@@H]23)cc1	i
CCCNC(=O)N1CC(=O)N2[C@@H](CO)[C@H](c3ccc(C#Cc4ccc(F)cc4)cc3)[C@@H]2C1	i
COc1ccccc1-c1ccc([C@@H]2[C@@H](C#N)N[C@@H]2CO)cc1	-8.94
CCCNC(=O)N1C[C@@H]2[C@H](c3ccccc31)[C@H](CO)N2C(=O)CN1CCOCC1	i
COCC(=O)N1CC(=O)N2[C@@H](CO)[C@@H](c3ccc(-c4cccnc4)cc3)[C@@H]2C1	i
COc1cccc(CN2C[C@@H]3N[C@H](C2)C3c2ccc(-c3cccc(C#N)c3)cc2)c1 (some centres not stated)	i
Cn1cnc(CCNC(=O)[C@@H]2[C@@H](CO)[C@@H]3Cn4c(cccc4=O)[C@@H]3N2C(=O)Nc2ccccc2)c1	i
CN1C(=O)c2cc(NC(=O)Nc3ccccc3F)ccc2OC[C@@H]2O[C@@H](CC(=O)NCCc3ccncc3)CC[C@H]21	i
O=C(NC1CCCC1)N[C@@H]1C=C[C@H](CC(=O)N2CCOCC2)O[C@H]1CO	i
C/C=C/c1ccc([C@@H]2[C@H](CO)N(Cc3cncnc3)C23CN(C(=O)COC)C3)cc1	i
O=C(c1ccccn1)N1CC(=O)N2[C@H](C1)[C@H](c1ccc(-c3cccc(F)c3)cc1)[C@@H]2CO	i
OC[C@@H]1[C@H](c2ccc(-c3ccc(F)cc3)cc2)[C@H]2CN(Cc3ccncc3)CCCCN12	i
CNC[C@@H]1Oc2ccc(NS(=O)(=O)c3ccc(OC)cc3)cc2C(=O)N([C@H](C)CO)C[C@H]1C	i
SMILES	IDE exosite FP
O=C(Cc1ccccn1)N1CC(=O)N2[C@H](CO)[C@H](c3ccc(-c4ccc(F)cc4)cc3)[C@H]2C1	i
COc1cccc(-c2ccc([C@H]3[C@@H](CO)N4C(=O)CN(C(=O)C5CCOCC5)C[C@H]34)cc2)c1	-8.7
O=C1CN(Cc2ccc(F)cc2)C[C@H]2[C@@H](c3ccc(-c4cccnc4)cc3)[C@H](CO)N12	i
CCS(=O)(=O)Nc1ccc2c(c1)C(=O)N(C)[C@@H]1CC[C@H](CC(=O)NCc3ccc(OC)cc3)O[C@H]1CO2	i
COCC(=O)N1CC(=O)N2[C@H](C1)[C@@H](c1ccc(-c3ccccc3C)cc1)[C@@H]2CO	-14
O=C(c1cnccn1)N1CC(=O)N2[C@@H](CO)[C@H](c3ccc(/C=C/c4ccccc4)cc3)[C@@H]2C1	-6.47
